# Calls of active or inactive are those of the source. Rule as the data show it, unless noted: active = inhibition above about 80%; inactive = the rest.
# Columns and labels:
# [1] = growth inhibition, single agent or in combination, cell-based, chromothripsis tumors, cisplatin or BGB combos (AID 1671449); settings: LFS_MB_P medulloblastoma cells;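 also: cells exposed for 96 hours; 0% = vehicle DMSO and 100% = killing by high DMSO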
# [2] = growth inhibition, single agent and combos, cell-based, chromothripsis tumors, cisplatin or BGB combos (AID 1671450); settings: HDN33 neuroblastoma cells, stronger effect = higher value;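 also: cells exposed to compound for four days; 0% = vehicle DMSO and 100% = cell killing by high DMSO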
# [3] = growth inhibition, single agents and combos, ICB984, cell-based, cisplatin or BGB combos, synergistic combos for chromothripsis tumors (AID 1671451; call rule not given here;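 also: cells exposed for 96 hours before readout; 0% = vehicle DMSO and 100% = killing by high DMSO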); settings: ICB984 medulloblastoma cells, drug combinations, stronger effect = higher value
# [4] = growth inhibition, single agents and combos, LFS_MB_1R, cell-based, cisplatin or BGB combos, synergistic combos for chromothripsis tumors (AID 1671452); settings: LFS_MB_1R medulloblastoma cells, stronger effect = higher value;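 also: cells exposed for 96 hours before readout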
# [5] = growth inhibition, single agents and combos, HTB85, cell-based, BGB or cisplatin IC20 combos, synergistic combos for chromothripsis tumors (AID 1671453); settings: HTB85 osteosarcoma cells, drug combinations, stronger effect = higher value;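 also: cells exposed for 96 hours before readout; 0% = vehicle DMSO and 100% = high DMSO killing control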
# [6] = growth inhibition, single agents and combos, CRL2098, cell-based, BGB or cisplatin IC20 combos, synergistic combos for chromothripsis tumors (AID 1671454); settings: CRL2098 osteosarcoma cells, drug combinations, stronger effect = higher value;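 also: cells exposed for 96 h before readout; 0% = vehicle DMSO and 100% = killing by high DMSO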
# [7] = growth inhibition, single agents and combos, HD-MB03, cell-based, BGB or cisplatin IC20 combos, synergistic combos for chromothripsis tumors (AID 1671455; in the data active = inhibition above about 83%;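 also: 0% = vehicle DMSO and 100% = high DMSO as cytotoxic control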); settings: HD-MB03 medulloblastoma cells, stronger effect = higher value
# [8] = growth inhibition, single agents and combos, UWB1.289, cell-based, BGB or cisplatin combos, synergistic combos for chromothripsis tumors (AID 1671456); settings: UWB1.289 ovarian carcinoma cells, stronger effect = higher value;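 also: cells exposed to compound for four days; 0% = vehicle DMSO and 100% = killing by high DMSO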
# [9] = growth inhibition, single agents and combos, LFS_MB_2R, cell-based, cisplatin combos, synergistic combos for chromothripsis tumors (AID 1671457); settings: LFS_MB_2R medulloblastoma cells, stronger effect = higher value;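 also: cells exposed to compound for four days before readout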
# [10] = growth inhibition, MDA-MB-436, cell-based, BGB or cisplatin combos, synergistic combos for chromothripsis tumors (AID 1671458; call rule not given here;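 also: cells exposed for 96 hours; 0% = vehicle DMSO and 100% = killing by high DMSO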); settings: MDA-MB-436 breast carcinoma growth inhibition, drug combinations, stronger effect = higher value
# [11] = UWB1.289_BRCA1 ovarian cancer growth, cell-based, BGB or cisplatin combinations (AID 1671459); settings: UWB1.289 BRCA1 ovarian carcinoma, drug combinations, stronger effect = higher value
# [12] = drug combination toxicity in non-malignant astrocytes – cell-based, BGB or cisplatin IC20 combos, cytotoxicity control for chromothriptic childhood tumor combination screen (AID 1671460); settings: Human astrocytes, viability inhibition, drug combinations, at 0.5 µM, stronger effect = higher value;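 also: cells exposed to compounds for 96 hours before viability readout; 0% = vehicle and 100% = killing control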
# [13] = BT084 cell growth, single and combined drugs, ICGC_MB145, cisplatin and BGB IC40 combos (AID 1671461); settings: BT084 medulloblastoma cells, drug combinations, stronger effect = higher value;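 also: cells exposed to drugs for 96 hours; 0% = vehicle DMSO and 100% = high DMSO full killing control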
# [14] = RCMB18 cell growth, single agent and combined, cisplatin and BGB IC40 combos (AID 1671462); settings: RCMB18 medulloblastoma cells, stronger effect = higher value;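 also: cells exposed to compound for four days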
# [15] = CRL1545 cell growth, single agent and combined, cisplatin and BGB IC20 combos (AID 1671464); settings: CRL1545 osteosarcoma cells, stronger effect = higher value;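 also: cells exposed to compound for 96 hours before readout; 0% = vehicle DMSO and 100% = high DMSO killing control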
# [16] = measured here: combination with BGB IC40, at 0.05 µM
# [17] = measured here: with BGB IC20 combination, at 0.5 µM
# [18] = measured here: with cisplatin IC20 combination, at 0.5 µM
# [19] = measured here: combination with cisplatin, at 0.5 µM
# [20] = measured here: combination with cisplatin, at 5 µM
smiles,measurement,setting,value
C=C1C(=O)O[C@@H]2C=C(C)CCC=C(C)CC[C@@H]12,inhibition,"[1]; at 0.5 µM, stronger effect = higher value",-19.3% (inactive)
same,inhibition,"[1]; measured here: combination with BGB IC20, at 0.005 µM",-3.36%
same,inhibition,"[1]; measured here: combination with BGB IC40, at 0.005 µM",-13.6%
same,inhibition,[1]; [16],7.16%
same,inhibition,"[1]; measured here: combination with cisplatin, at 0.5 µM, stronger effect = higher value",-51.8%
same,inhibition,"[1]; measured here: combination with cisplatin, at 5 µM, stronger effect = higher value",114%
same,inhibition,"[2]; BGB combo, at 5 µM",5.76%
same,inhibition,[2]; at 0.5 µM,-17.6% (inactive)
same,inhibition,"[2]; cisplatin combo, at 5 µM",29.9%
same,inhibition,[2]; [17],-23.4%
same,inhibition,[2]; [18],-29.2%
same,inhibition,"[2]; single agent, at 5 µM",38.5%
same,inhibition,"[3]; BGB IC20 combo, at 0.005 µM",4.25%
same,inhibition,"[3]; BGB IC40 combo, at 0.005 µM",-33%
same,inhibition,"[3]; BGB IC40 combo, at 0.05 µM",53.7%
same,inhibition,[3]; at 0.5 µM,-17.1% (inactive)
same,inhibition,"[3]; cisplatin combo, at 0.05 µM",51.9%
same,inhibition,"[3]; cisplatin combo, at 0.5 µM",-18%
same,inhibition,"[3]; cisplatin combo, at 5 µM",-19.3%
same,inhibition,"[3]; measured here: 5 uM single agent, at 5 µM",-11.6%
same,inhibition,[4]; at 0.5 µM,-31.9% (inactive)
same,inhibition,[4]; [16],-18.3%
same,inhibition,[4]; [19],-29.4%
same,inhibition,[4]; [20],98.6%
same,inhibition,[5]; at 0.5 µM,-6.12% (inactive)
same,inhibition,"[5]; measured here: with BGB IC20, at 0.5 µM",-12.5%
same,inhibition,"[5]; measured here: with BGB IC20, at 5 µM",51.6%
same,inhibition,"[5]; measured here: with cisplatin IC20, at 0.5 µM",-4.05%
same,inhibition,"[5]; measured here: with cisplatin IC20, at 5 µM",62.5%
same,inhibition,"[5]; single agent, at 5 µM",66.5%
same,inhibition,[6]; at 0.5 µM,-64.3% (inactive)
same,inhibition,"[6]; measured here: combination with BGB at IC20, at 0.5 µM",-14.4%
same,inhibition,"[6]; measured here: combination with cisplatin at IC20, at 0.5 µM",-90.7%
same,inhibition,[7]; at 0.5 µM,-8.56% (inactive)
same,inhibition,"[7]; measured here: combo with BGB at IC20, at 0.5 µM",5.57%
same,inhibition,"[7]; measured here: combo with cisplatin at IC20, at 0.5 µM",-16.5%
same,inhibition,[8]; at 0.5 µM,-5.91% (inactive)
same,inhibition,"[8]; measured here: inhibition with BGB combination, at 0.05 µM",-14.1%
same,inhibition,"[8]; measured here: inhibition with cisplatin combination, at 0.05 µM",-20.4%
same,inhibition,[9]; at 0.5 µM,-23.7% (inactive)
same,inhibition,[9]; [19],-29.5%
same,inhibition,[9]; [20],43.1%
same,inhibition,[10]; at 0.5 µM,-0.98% (inactive)
same,inhibition,"[10]; measured here: BGB combination, at 0.5 µM",1.65%
same,inhibition,"[10]; measured here: BGB combination, at 5 µM",39.9%
same,inhibition,"[10]; measured here: cisplatin combination, at 0.5 µM",-3.72%
same,inhibition,"[10]; measured here: cisplatin combination, at 5 µM",56.7%
same,inhibition,"[11]; BGB combination, concentration series, at 5 µM",44.1%
same,inhibition,[11]; at 0.5 µM,-3.8% (inactive)
same,inhibition,"[11]; cisplatin combination, concentration series, at 5 µM",48.6%
same,inhibition,[12],3.62% (inactive)
same,inhibition,[12]; measured here: combo with BGB IC20,4.43%
same,inhibition,[12]; measured here: combo with cisplatin IC20,0.413%
same,inhibition,[13]; at 0.5 µM,-5.97% (inactive)
same,inhibition,"[13]; cisplatin combination, at 0.5 µM",-9.26%
same,inhibition,"[13]; cisplatin combination, at 5 µM",48.9%
same,inhibition,"[13]; measured here: BGB IC40 combination 0.05 uM, at 0.05 µM",-2.12%
same,inhibition,"[13]; single agent, at 5 µM",20.7%
same,inhibition,[14]; at 0.5 µM,9.79% (inactive)
same,inhibition,"[14]; cisplatin combo, at 5 µM",75.6%
same,inhibition,"[14]; measured here: BGB IC40 combination, at 0.05 µM",6.86%
same,inhibition,[14]; [19],15.7%
same,inhibition,"[14]; single agent, at 5 µM",33.4%
same,inhibition,[15]; at 0.5 µM,8.87% (inactive)
same,inhibition,[15]; [17],-16.3%
same,inhibition,[15]; [18],21.4%
same,inhibition,"[15]; single agent, at 0.05 µM",18.3%
same,inhibition,"[15]; single agent, at 5 µM",72.3%
